# MCF10A rerep – A quantitative high throughput screen for small molecules that induce DNA re-replication in MCF 10a normal breast cells. Potency, µM (highest dose often 46.1 µM), hits mostly activators. MCF 10A DNA re-replication, Hoechst nuclear intensity, 48 h. actives 2.9% (n = 350,000); also: nearly all actives have a fitted effect of over 50% in size
# KB-3-1 tox – qHTS assay for MDR1-selective chemotherapeutics: Primary screen using the parental adenocarcinoma cell KB-3-1 | KB-3-1 viability, CellTiter-Glo ATP luminescence, 72 h | AID 1347075, 2019 | Potency, µM (doses to about 46.1 µM), most hits filed as cytotoxic | actives 1.4% (n = 400,000); also: nearly all actives have a fitted effect of over 60% in size
#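 72 h, 37 °C compound treatment of KB-3-1 parental cells; CellTiter-Glo added, 10 min, luminescence read. Data corrected against DMSO-only plates and normalized before curve fitting.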
# IL-1B inflam inh – qHTS for Inhibitors of Inflammasome Signaling: IL-1-beta AlphaLISA Primary Screen; THP-1 LPS/ATP IL-1B secretion, AlphaLISA, 16 h; active compounds read low; activity change, % at 57.5 µM; actives 4.7% (n = 360,000); AID 743279, 2014; in the data active = activity change below about -50%; inconclusive = mostly about -30% to -49%
#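 THP-1 cells pretreated 1 hr with compounds (up to 57.5 uM final), then stimulated with LPS (250 ng/mL final) plus ATP (1.25 mM final); secreted IL-1B measured by AlphaLISA after 16 hr, decreased signal indicating inhibition.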
# SW480 rerep – A quantitative high throughput screen for small molecules that induce DNA re-replication in SW480 colon adenocarcinoma cells; Potency, µM (titrated, usually from 46.1 µM), hits mostly activators; AID 624297, 2012; SW480 DNA re-replication, Hoechst DNA content imaging, 48 h; actives 1.8% (n = 340,000); also: nearly all actives have a fitted effect of over 55% in size
#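 Compounds, transferred as 23 nL by pin tool, were incubated with cells for 48 hr; DNA content per nucleus was then quantified by Hoechst staining and fluorescence plate imaging.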
# KB-V1 MDR tox – qHTS assay for MDR1-selective chemotherapeutics: Primary screen using the drug-selected MDR subline cells KB-V1. Potency, µM (titrated, usually from 46.1 µM), hits mostly cytotoxic. actives 3.4% (n = 400,000). KB-V1 MDR cells viability, CellTiter-Glo, 72 h; also: nearly all actives have a fitted effect of over 60% in size
#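 Drug-selected KB-V1 cells, grown in DMEM lacking phenol red with 10% FBS, receive compound titrations; after three days at 37 degrees C, surviving cell ATP is quantified by CellTiter-Glo luminescence and responses normalized and curve-fitted.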
# Hits are given with their value; – = inactive; ? = inconclusive; · = no result shown; [ ] = dose if it differs, or a comment. In the library only some 9.9% were active in any assay of this set; here they are far more common. Unless noted, calls follow the shape of the dose curve; as a rule, active = well fitted curve in the direction sought with a large enough effect; inconclusive = small, poorly fitted or top-dose-only effect, or another doubt; inactive = no such curve, though single readings can be large; an effect the other way counts as inactive or inconclusive.
SMILES,MCF10A rerep,KB-3-1 tox,IL-1B inflam inh,SW480 rerep,KB-V1 MDR tox
CC(=O)Oc1ccccc1/C=C/c1ccc2ccccc2[n+]1C,?,–,-57.1,–,–
COc1cc(OC)c(OC)cc1CCC(C)NCCC(c1ccccc1)c1ccccc1 (centres undefined),?,–,-64.6,–,–
CC(=O)OCC1OC(Sc2cccc3cccnc23)C(OC(C)=O)C(OC(C)=O)C1OC(C)=O (centres undefined),–,–,-97,?,–
Cc1ccnc(SCC(=O)Nc2sc3c(c2C#N)CCC(C(C)(C)C)C3)n1 (centres undefined),?,?,–,–,13µM
Cc1ccc2c(c1)c1c(n2CC(O)CN2CCCCC2C)CCCC1 (centres undefined),?,?,–,18µM,–
CSc1nnc(C)c(/C=C/Nc2ccc(F)cc2)n1,?,–,–,–,?
CCN(CCC(=O)Nc1ccc(Br)c(C)c1)Cc1ccccc1,–,?,?,–,?
COc1cccc(CNC(=O)c2c(C)nn(-c3ccc(F)cc3)c2-n2cccc2)c1,·,–,·,·,9.2µM
Cc1ccc(NC(=O)C2CCN(S(=O)(=O)c3c(C)noc3C)CC2)cc1,·,–,·,·,–
CC(C)(C)c1ccc(C(=O)NNC(=O)c2cccc(Br)c2)cc1,12µM,–,–,?,–
FC(F)Sc1ccc(NC(=S)NCc2ccccc2)cc1,?,–,-92,–,?
CCn1nc(NC(=O)c2ccccn2)c2cc3cccc(C)c3nc21,12µM,–,–,?,–
CCN1C(=O)[C@H]2[C@@H](c3ccc(-c4cccc(Cl)c4)c(OC)c3)N3CCCC[C@@]3(C(=O)OC)[C@H]2C1=O,–,–,-62,–,21µM
COC(=O)N1c2ccccc2C=Cc2ccccc21,?,?,–,?,?
Cc1ccccc1/C=c1\s/c(=C\C(=O)C(C)(C)C)[nH]c1=O,16µM,?,–,?,?
CC1=C([N+](=O)[O-])C(c2cccc(Br)c2)C2=C(N1)c1ccccc1C2=O (centres undefined),?,1.64µM,-63.0,0.651µM,?
CC(NCCN(C)C)C1CCC2C3CCc4cc(O)ccc4C3CCC12C (centres undefined),–,–,-102.4,?,?
Cc1ccc2nc3c(cc(C(=O)NCCc4ccccc4)c(=N)n3CCCN3CCOCC3)c(=O)n2c1,4.6µM,–,–,4.6µM,–
CC1CCCN(C(=O)COc2ccc3c(c2)OCO3)C1 (centres undefined),–,–,–,–,–
CC(=O)Nc1ccc(-c2ccnc3c2CC(C)(C(=O)NCc2ccco2)O3)cc1 (centres undefined),·,10.3µM,–,·,–
Cc1ccc(N2CC(C)Cn3c2nc2c3c(=O)n(CC(=O)O)c(=O)n2C)cc1 (centres undefined),·,–,·,·,?
CCOC(=O)c1c(NC(=O)C(=O)N/N=C/c2ccc(O)c(OC)c2)sc2c1CCCCC2,?,–,–,–,?
C[C@H](NC(=O)C[C@@H]1C=C[C@@H](NC(=O)CN2CCOCC2)[C@@H](CO)O1)c1ccccc1,·,–,–,·,–
COc1ccccc1CC(=O)Nc1ncc(C)s1,–,–,–,–,–
O=C1CCNc2cc3ccccc3cc21,–,23.1µM,–,?,?
SMILES,MCF10A rerep,KB-3-1 tox,IL-1B inflam inh,SW480 rerep,KB-V1 MDR tox
CCN1C(=O)C(CC(=O)Nc2ccc(OC)cc2)N(CCCN2CCN(c3ccc(F)cc3)CC2)C1=S (centres undefined),?,?,–,–,?
COc1cccc(/C=C/c2nc3ccccc3nc2/C=C/c2cccc(OC)c2OC)c1OC,·,?,·,·,–
COc1cc(/C=C(/C#N)C(=O)NCCCc2ccccc2)ccc1OCC(=O)O,–,–,–,–,–
Cc1cccc(CN2CCCC(C(=O)c3ccc4c5c(cccc35)CC4)C2)n1 (centres undefined),?,–,–,?,?
OCCCNc1c2ccccc2nc2ccccc12,–,8.2µM,-104,?,?
C[C@@H](NC(=O)c1nc[nH]c1C(=O)NCc1ccccc1)c1ccccc1,–,–,–,–,–
COc1cccc(CC(=O)Nc2ccc3nc(C)sc3c2)c1,–,–,–,9.2µM,?
O=[N+]([O-])c1ccc(C2Oc3ccccc3C3CC(c4ccccc4)=NN32)s1 (centres undefined),14.6µM,·,·,23.1µM,·
CCOc1ccc(S(=O)(=O)n2cc(-c3ccc(F)cc3)c(N)n2)cc1,–,–,–,–,16µM
CN1/C(=C\C(=O)c2cncc(Br)c2)C(C)(C)c2ccccc21,16µM,?,-51,?,?
O=C(N/N=C/C=C/c1ccccc1)c1ccncc1,–,–,–,–,–
N#Cc1c(NC(=O)c2cnccn2)sc2c1CCCC2,?,?,–,5.8µM,16µM
O=C(NCc1ccccc1C(F)(F)F)C1CC(c2ccccc2C(F)(F)F)=NO1 (centres undefined),–,–,-62.2,–[9.22 µM],–
Cc1ccccc1NC(=O)c1sc2nc3c(c(-c4ccco4)c2c1N)CCC3,?,–,-69.5,9.2µM,–
Cc1ccc(NC(=O)CSCC(=O)Nc2ccccc2N2CCCC2)cc1,–,–,–,–,–
Cn1c(SCc2ccc(C#N)cc2Cl)nc2ccccc21,–,–,-71,–,–
Cc1ccc(S(=O)(=O)c2cc3ccccc3oc2=Nc2ccc3c(c2)OCCO3)cc1,–,–,–,–,10.3µM
COc1cc(Cl)c(NS(=O)(=O)c2ccc(-c3cnc(C4CC4)o3)cc2)c(OC)c1,·,1.6µM,·,·,1µM
COc1ccccc1/C=C/C=N/NC(=O)c1cc(-c2ccco2)[nH]n1,?,–,–,–,?
O=C1CC(Cc2ccc(Cl)cc2)C(=O)N1c1ccncc1 (centres undefined),–,–,–,–,–
Cc1ccc(C2CC2c2n[nH]c(=S)n2-c2cccc(Cl)c2)cc1 (centres undefined),23µM,–,–,–,–
CC(C)N(Cc1nc(-c2ccc(Cl)cc2)no1)C(=O)C(c1ccccc1)c1ccccc1,–,?,–,–,?
CCC(C)(C)n1nnnc1CN1CCC(NC(=O)c2ccc(Br)cc2)CC1,–,–,–,–,–
O=C(c1cccs1)N1CCN=C1SCc1ccc(Cl)cc1,–,–,–,–,–
